Results as given in PubChem BioAssay (EPA / NIEHS).
Results filed as inconclusive are left out. Activity calls are given as the source filed them. How the source made its calls, unless noted: active means hit-call score of the fitted dose curve at least 0.9, where 1 is the maximum; inactive means score below 0.9.

Key:
[1] = read-out: solute carrier (SLCO1B1), SLCO1B1 (gene 10599); assay: LTEA_HepaRG_SLCO1B1: Life Technologies and Expression Analysis (LTEA) Assay for solute carrier (SLCO1B1) using HepaRG (AID 2283530); settings: mRNA level, 48 h; actives raise or lower the signal
How it was run: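 SLCO1B1 transcript read by qRT-PCR (Fluidigm arrays), normalized to three housekeeping genes, after 48 h chemical exposure of HepaRG cells; bidirectional concentration-response fitting versus 0.5% DMSO baseline. Eight-point half-log series, maximum 100 uM.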

[2] = read-out: sulfotransferase 2A1 (SULT2A1), SULT2A1 (gene 6822); assay: LTEA_HepaRG_SULT2A1: Life Technologies and Expression Analysis (LTEA) Assay for sulfotransferase 2A1 (SULT2A1) using HepaRG (AID 2283531); settings: mRNA level, 48 h; actives raise or lower the signal
How it was run: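 HepaRG, 48 h chemical exposure, 8-pt half-log curve from 100 uM in 0.5% DMSO, duplicates. Readout: TaqMan qRT-PCR of SULT2A1 mRNA, housekeeping-normalized. Bidirectional fit vs DMSO baseline.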

[3] = read-out: Transforming Growth Factor (TGFB1), TGFB1 (gene 7040); assay: LTEA_HepaRG_TGFB1: Life Technologies and Expression Analysis (LTEA) Assay for Transforming Growth Factor (TGFB1) Transporter using HepaRG (AID 2283533); settings: mRNA level, 48 h; actives raise or lower the signal
How it was run: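 qRT-PCR readout of TGFB1 transcript in HepaRG lysates, normalized to three housekeeping genes; gain or loss of signal fitted relative to 0.5% DMSO vehicle. Exposure: 48 h, 8-point curve from 100 uM, duplicate wells.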

TIMP1, TIMP1 (gene 7076) = assay: LTEA_HepaRG_TIMP1: Life Technologies and Expression Analysis (LTEA) Assay for TIMP1 using HepaRG (AID 2283534); settings: mRNA level, 48 h; actives raise or lower the signal;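 further: TaqMan qRT-PCR signal normalized to ACTB GAPDH and POLR2A housekeeping genes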
How it was run: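 HepaRG, 48 h exposure, 8-pt half-log series from 100 uM in 0.5% DMSO, duplicates; TIMP1 transcript by Fluidigm qRT-PCR, housekeeping-normalized; bidirectional curve fit vs DMSO baseline.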

[4] = read-out: Tumor necrosis factor receptor 1 (TNFRSF1A), TNFRSF1A (gene 7132); assay: LTEA_HepaRG_TNFRSF1A: Life Technologies and Expression Analysis (LTEA) Assay for Tumor necrosis factor receptor 1 (TNFRSF1A) using HepaRG (AID 2283535); settings: mRNA level, 48 h; actives raise or lower the signal
How it was run: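 HepaRG, 48 h plating then 48 h chemical exposure, serum-free induction media; 8-pt CRC from 100 uM, half-log, 0.5% DMSO vehicle, duplicates. Readout: TaqMan qRT-PCR (Fluidigm), housekeeping-gene normalized; bidirectional fit vs DMSO.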

[5] = read-out: Thyroid Hormone Responsive (THRSP), THRSP (gene 7069); assay: LTEA_HepaRG_THRSP: Life Technologies and Expression Analysis (LTEA) Assay for Thyroid Hormone Responsive (THRSP) using HepaRG (AID 2283536); settings: mRNA level, 48 h; actives raise or lower the signal
How it was run: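 THRSP transcript quantified by Fluidigm qRT-PCR against three housekeeping genes after 48 h chemical exposure of HepaRG cells in serum-free induction medium; eight-point half-log series, top 100 uM, 0.5% DMSO vehicle, duplicate wells.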

[6] = read-out: Cellular tumor antigen p53 (Homo sapiens) (UniProt P04637); assay: LTEA_HepaRG_TP53: Life Technologies and Expression Analysis (LTEA) Assay for Tumor Protein P53 (TP53) using HepaRG (AID 2283537); settings: mRNA level, 48 h; actives raise or lower the signal
How it was run: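 TP53 transcript measured by qRT-PCR, normalized to three housekeeping genes, after 48 h treatment of human HepaRG cultures with chemicals from 100 uM downward in half-log steps (0.5% DMSO vehicle, serum-free induction medium). Up- or down-regulation fitted against DMSO.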

[7] = read-out: UDP glucuronosyltransferase (UGT1A1), UGT1A1 (gene 54658); assay: LTEA_HepaRG_UGT1A1: Life Technologies and Expression Analysis (LTEA) Assay for UDP glucuronosyltransferase (UGT1A1) using HepaRG (AID 2283538); settings: mRNA level, 48 h; actives raise or lower the signal
How it was run: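 mRNA induction or loss of UGT1A1, by TaqMan qRT-PCR, in duplicate HepaRG wells after 48 h exposure to half-log dilutions topping at 100 uM; DMSO (0.5%) served as baseline.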

[8] = read-out: UDP glucuronosyltransferase (UGT1A6), UGT1A6 (gene 54578); assay: LTEA_HepaRG_UGT1A6: Life Technologies and Expression Analysis (LTEA) Assay for UDP glucuronosyltransferase (UGT1A6) using HepaRG (AID 2283539); settings: mRNA level, 48 h; actives raise or lower the signal
How it was run: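 qRT-PCR readout of UGT1A6 mRNA (normalized to ACTB/GAPDH/POLR2A) in differentiated HepaRG cells after 48 h chemical exposure; 8 concentrations, top 100 uM, half-log steps, 0.5% DMSO. Bidirectional curve fit relative to DMSO baseline.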

[9] = read-out: X-box binding protein 1 (XBP1), XBP1 (gene 7494); assay: LTEA_HepaRG_XBP1: Life Technologies and Expression Analysis (LTEA) Assay for X-box binding protein 1 (XBP1) using HepaRG (AID 2283540); settings: mRNA level, 48 h; actives raise or lower the signal
How it was run: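 HepaRG, 48 h exposure, 8-pt half-log CRC top 100 uM, 0.5% DMSO vehicle, duplicates. Readout: TaqMan qRT-PCR of XBP1 mRNA, housekeeping-normalised (ACTB/GAPDH/POLR2A); bidirectional fit vs DMSO baseline.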

[10] = LTEA_HepaRG_LDH_cytotoxicity: Cytotoxicity Assessment in the Life Technologies and Expression Analysis (LTEA) Assay (AID 2283563; active means hit-call score of the fitted dose curve at least 0.9, where 1 is the maximum)
How it was run: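 HepaRG (human liver line), 48 h exposure, 8-pt half-log series from 100 uM, 0.5% DMSO vehicle, duplicates. Read-out: LDH in spent medium. Positive-direction fit vs DMSO baseline.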

[11] = TOX21_p53_BLA_p2_viability: Viability Assessment in the Tox21 HCT-116 p53 Agonism Beta-lactamase Assay, Phase 2 (AID 2283591; active means hit-call score of the fitted dose curve at least 0.9, where 1 is the maximum;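 further: actives lower the ATP signal meaning cytotoxicity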)
How it was run: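 Cytotoxicity readout: CellTiter-Glo ATP luminescence, 30 min at room temperature, after the beta-lactamase read. Cells were HCT116 exposed 16 h at 37C to compounds pin-transferred at 217-fold dilution from DMSO stocks.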

[12] = TOX21_p53_BLA_p3_viability: Viability Assessment in the Tox21 HCT-116 p53 Agonism Beta-lactamase Assay, Phase 3 (AID 2283593; active means hit-call score of the fitted dose curve at least 0.9, where 1 is the maximum;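 further: cells exposed to compound for 16 h before reading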)
How it was run: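 Cellular ATP was quantified by CellTiter-Glo luminescence, read after 30 min at room temperature. Beforehand, HCT116 cells (4000/well) received compound 5 h post-seeding, 217-fold diluted from DMSO, then incubated 16 h at 37C.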

[13] = target: Cellular tumor antigen p53 (Homo sapiens) (UniProt P04637); assay: TOX21_p53_BLA_p3_ratio: Tox21 HCT-116 p53 Agonism Beta-lactamase Assay, Ratio, Phase 3 (AID 2283596; active means hit-call score of the fitted dose curve at least 0.9, where 1 is the maximum)
How it was run: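 Cells were seeded at 4000/well, rested 5 h at 37C, then dosed with DMSO compound solutions (217-fold dilution) for 16 h. CCF4-AM substrate was loaded for 2 h at room temperature, and the 460/530 nm emission ratio was fitted for gain of signal versus DMSO.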

[14] = TOX21_p53_BLA_p4_viability: Viability Assessment in the Tox21 HCT-116 p53 Agonism Beta-lactamase Assay, Phase 4 (AID 2283597; active means hit-call score of the fitted dose curve at least 0.9, where 1 is the maximum;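 further: hits lower the luminescence signal meaning cytotoxicity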)
How it was run: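 ATP content by CellTiter-Glo luminescence, 30 min RT, read after the beta-lactamase ratio step. Cells: HCT116, 4000/well, compound added after 5 h, exposure 16 h at 37C. Signal loss = reduced viability.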

[15] = target: Cellular tumor antigen p53 (Homo sapiens) (UniProt P04637); assay: TOX21_p53_BLA_p5_ratio: Tox21 HCT-116 p53 Agonism Beta-lactamase Assay, Ratio, Phase 5 (AID 2283599; active means hit-call score of the fitted dose curve at least 0.9, where 1 is the maximum)
How it was run: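 Beta-lactamase reporter ratio (blue 460 nm over green 530 nm, 405 nm excitation) after 2 h CCF4-AM loading, in HCT-116 cells exposed 16 h at 37 C to compounds pinned at 217-fold dilution. Increases relative to DMSO baseline scored.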

[16] = TOX21_p53_BLA_p5_viability: Viability Assessment in the Tox21 HCT-116 p53 Agonism Beta-lactamase Assay, Phase 5 (AID 2283600; active means hit-call score of the fitted dose curve at least 0.9, where 1 is the maximum)
How it was run: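 ATP luminescence (CellTiter-Glo, 30 min, RT) served as the viability read-out, with loss of signal indicating cytotoxicity. Compounds in DMSO were pinned at a 217-fold dilution onto 4000 cells/well and incubated 16 h, 37C.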

[17] = target: Cellular tumor antigen p53 (Homo sapiens) (UniProt P04637); assay: TOX21_p53_BLA_p2_ratio: Tox21 HCT-116 p53 Agonism Beta-lactamase Assay, Ratio, Phase 2 (AID 2283592; active means hit-call score of the fitted dose curve at least 0.9, where 1 is the maximum)
How it was run: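 Readout: blue/green (460/530 nm) FRET emission ratio after 2 h CCF4-AM loading at room temperature, excitation 405 nm. HCT116 p53 bla cells, 16 h compound exposure at 37C, 5% CO2; agonist direction fitted against DMSO baseline.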

Measured: AC50

Chain of Cellular tumor antigen p53 (Homo sapiens) (P04637 whole entry, looked up): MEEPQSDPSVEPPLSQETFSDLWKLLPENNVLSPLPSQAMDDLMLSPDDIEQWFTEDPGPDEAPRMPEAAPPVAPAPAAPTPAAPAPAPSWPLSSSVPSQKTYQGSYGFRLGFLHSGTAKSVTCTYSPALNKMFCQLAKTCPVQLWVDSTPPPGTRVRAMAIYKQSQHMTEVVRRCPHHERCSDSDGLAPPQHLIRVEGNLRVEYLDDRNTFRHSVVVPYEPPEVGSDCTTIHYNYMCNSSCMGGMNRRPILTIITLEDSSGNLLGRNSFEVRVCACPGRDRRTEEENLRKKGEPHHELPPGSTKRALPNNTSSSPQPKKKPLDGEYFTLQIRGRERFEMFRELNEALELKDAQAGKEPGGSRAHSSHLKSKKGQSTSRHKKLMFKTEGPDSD

Nc1c(Cl)c(Cl)nc(C(=O)O)c1Cl
not listed: [17]
inactive: all other assays above

CCCCC(O)(Cn1cncn1)c1ccc(Cl)cc1Cl (stereo unspecified)
inactive: TIMP1, TIMP1 (gene 7076) | [4] | [9] | [10] | [11] | [12] | [13] | [16]
active: [1] 76.6 µM | [2] 76.3 µM | [3] 61.2 µM | [5] 9.77 µM | [6] 72.4 µM | [7] 81.4 µM | [8] 73.4 µM | [14] 82 µM | [15] 72.8 µM

Cc1nc(N(C)C)nc(OC(=O)N(C)C)c1C
inactive: [1] | [2] | [3] | TIMP1, TIMP1 (gene 7076) | [4] | [5] | [8] | [9] | [10]
active: [7] 13.9 µM

O=c1n(Cl)c(=O)n(Cl)c(=O)n1Cl
not listed: [13] | [14]
inactive: all other assays above

COC(=O)NC(=S)Nc1ccccc1NC(=S)NC(=O)OC
active: [7] 14.3 µM
not listed: [12] | [13] | [14] | [17]
inactive: all other assays above

COCC(=O)N(c1c(C)cccc1C)C(C)C(=O)OC (stereo unspecified)
inactive: all assays above

CCCCC(C#N)(Cn1cncn1)c1ccc(Cl)cc1 (stereo unspecified)
active: [3] 50 µM | [5] 25 µM | [7] 12.2 µM
not listed: [17]
inactive: all other assays above

CC(C)(C)C(=O)C(Oc1ccc(Cl)cc1)n1cncn1 (stereo unspecified)
active: [5] 33 µM | [7] 6.35 µM | [15] 86 µM
not listed: [2] | [17]
inactive: all other assays above

CN/C(=N\[N+](=O)[O-])NCc1cnc(Cl)s1
active: [5] 50 µM | [7] 50 µM
not listed: [12] | [13] | [15] | [17]
inactive: all other assays above

CCCN(CC)CC1COC2(CCC(C(C)(C)C)CC2)O1 (stereo unspecified)
active: [5] 0.319 µM
not listed: [13] | [15] | [17]
inactive: all other assays above

CC1(C)CCC(=Cc2ccc(Cl)cc2)C1(O)Cn1cncn1 (stereo unspecified)
active: [5] 24.1 µM | [7] 5.72 µM
not listed: [17]
inactive: all other assays above
